# From PubChem BioAssay
# ABHD5 PLIN5 PPI: inhibitors of human ABHD5-perilipin-5 interaction; 360,000 tested, 0.78% active; Split G. princeps luciferase complementation, luminescence, 4 h; inhibition, % at 4 µM;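 active means inhibition above the mean inhibition across every tested compound plus 3 SD, cut at about 22% in these data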;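 further: 0% = DMSO only wells and the 100% control is not disclosed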
# HIF-2a inh: blocks HIF-2a reporter activity. 786-0 RCC cells HIF-2a reporter, luciferase luminescence, overnight. inhibition, % at 18.8 µM. 360,000 tested, 0.72% active. AID 624352;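 active means inhibition of the luminescence signal of 40% or more relative to plate controls, in a single-dose primary screen at 18.75 µM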
# Peg3 promoter: reduces Peg3 promoter-driven luciferase expression in HeLa; HeLa PEG-Prom luciferase reporter, luminescence, overnight; inhibition, % at 20 µM; 360,000 tested, 1.7% active;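 active means inhibition of at least 50% at 20 µM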
# CF NFkB block: blocks PAF-induced NF-kB reporter in cystic fibrosis cells. KKLEB NF-kB-GFP reporter, GFP fluorescence overnight. inhibition, % at 5 µM. 360,000 tested, 0.86% active;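 active means at least 50% inhibition at 5 µM, scaled per plate between neutral and stimulator controls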;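 further: PAF is a Pseudomonas aeruginosa culture filtrate used as stimulus; plate controls were PAF-stimulated DMSO wells for no effect and unstimulated DMSO wells for full effect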
# Mdm2 MdmX PPI: disrupts the human Mdm2-MdmX interaction; O15151+Q00987; SaOS-2 split-luciferase Mdm2/MdmX complementation, luminescence; inhibition, % at 8 µM; 330,000 tested, 3% active; AID 485346;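 active means inhibition of at least 50% at 8 µM in the primary screen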
# KKLEB tox: reduces viability of KKLEB cystic fibrosis airway cells; AID 602141; activity change (cytotoxicity), % at 5 µM; KKLEB CF airway cells viability, ATPlite luminescence, overnight; active compounds read low; cells stimulated with P. aeruginosa culture filtrate; 360,000 tested, 0.36% active;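 active means corrected activity change at or below -50% at 5 µM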
# Mdm2 MdmX conf: confirmation of human Mdm2/MdmX interaction inhibitors. shares compounds with Mdm2 MdmX PPI. Mdm2-MdmX binding, luminescent assay. inhibition, % at 8 µM. 10,000 tested, 55% active. AID 489028; in the data active means inhibition above about 40%
# Full FLuc ctr: inhibits full-length luciferase, flagging false Mdm2/MdmX hits; inhibition, % at 8 µM; shares compounds with Mdm2 MdmX PPI; SaOS-2 full-length luciferase counterscreen, luminescence; AID 504607; 6,200 tested, 77% active;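 active means mean inhibition at 8 µM reaching about 37%, which flags the compound as non-specific, limit read from the data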;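 further: p53-null SaOS-2 cells with luciferase driven by a doxycycline-inducible promoter; compound on cells about two nights before reading with doxycycline added after day one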
# * = called active by the depositor; nt = no result given. Most compounds without a hit are left out; they make up all but 4.6% or so of the library.
SMILES,ABHD5 PLIN5 PPI,HIF-2a inh,Peg3 promoter,CF NFkB block,Mdm2 MdmX PPI,KKLEB tox,Mdm2 MdmX conf,Full FLuc ctr
C[C@@H]1c2ccccc2N2C[C@H](Cc3ccc(C(=O)c4ccccc4)cc3)C[C@@H]12,-2.8,-6.9,-13.0,18.7,nt,1.5,nt,nt
Cc1ccccc1NC(=O)c1cc(C(=O)c2cc(Cl)ccc2O)cn(-c2ccccc2C)c1=O,-1.2,-42.2,-37.4,48.5,78.4*,-42.9,70.6*,49.6*
Cc1ccc(SCC(=O)NNC(=O)c2cncc(Br)c2)cc1,-0.8,14.6,14.0,-34.7,4.0,-4.3,nt,nt
CC1(C)CC2(OC2c2ccccc2[N+](=O)[O-])C(=O)c2ccccc21 (configuration not stated),-3.5,23.5,18.9,10.5,nt,-13.7,nt,nt
CCN(CC)CCSc1nc2ccccc2c(=S)n1-c1ccccc1,nt,nt,nt,nt,50.6*,nt,33.5,93.8*
CCOc1cc(NC(=O)c2ccco2)c(OCC)cc1NC(=O)COc1ccccc1C,-0.5,5.8,45.7,20.8,99.4*,-25.6,35.4,33.4
CCCCn1c(NC(=O)c2ccccc2Cl)c(C#N)c2nc3ccccc3nc21,-51.7,7.1,52.7*,31.7,57.7*,-39.9,23.5,nt
COc1ccc2c(c1OC)C(=O)N1c3ccccc3C(=O)N(c3ccc(F)cc3)C21 (configuration not stated),-0.8,-4.9,45.7,32.2,56.6*,-3.8,44.2*,88.5*
O=C(CCl)N1CCN(S(=O)(=O)c2ccc3c(c2)CCC3)CC1,-6.8,25.2,50.2*,-23.1,63.8*,-16.4,6.8,nt
COc1ccc2oc(C(=O)Nc3nc(-c4ccccn4)cs3)c(C)c2c1,2.6,-121.6,-71.8,-2.7,60.4*,-5.5,58.7*,69.3*
O=C(N/N=C/c1c(O)ccc2ccccc12)c1[nH]ncc1Br,-2.6,-222.5,-44.8,24.8,64.6*,8.8,75.7*,40.5*
CC(C)(C)C(=O)Nc1ccc(N=Nc2ccccc2)cc1,-3.7,-2.2,2.1,-15.5,71.1*,-38.6,73.2*,136.4*
Cc1sc(NC(=O)Cc2ccc3c(c2)OCO3)nc1-c1ccc2c(c1)CCN2C(=O)c1ccc(F)cc1,3.0,9.8,-2.2,-11.3,28.5,-10.7,nt,nt
COc1ccc(CCNC(=O)CN2C(=O)NC3(CCCCC3C)C2=O)cc1 (configuration not stated),0.0,-8.2,0.8,-19.2,-11.8,6.2,nt,nt
COc1ccc(C(=O)NC(=S)Nc2ccc3oc(=O)ccc3c2)cc1,3.2,19.8,46.2,12.6,73.3*,-18.3,23.6,84.1*
Cc1ccc(NCc2ccc(O)c3ncccc23)cc1,1.6,10.3,11.9,6.4,75.9*,-0.7,71.5*,66.1*
O=C(Nc1nnc(CC2=CCCCC2)s1)c1cccs1,-6.3,-154.1,-137.4,-7.7,-22.1,4.2,nt,nt
Cc1cc(C)c2nc(-c3ccccn3)cc(C(=O)NCc3ccc(S(N)(=O)=O)cc3)c2c1,4.8,-5.8,48.4,-9.9,54.1*,-27.3,-2.8,nt
O=C(N/N=C/c1ccc(C(F)(F)F)cc1)c1ccc(O)cc1,1.9,-112.1,-132.5,-7.0,-2.5,1.3,nt,nt
COC(=O)[C@]1(CC(C)C)N[C@H](c2ccc(SC3CCCCC3)c(OC)c2)[C@@H]2C(=O)N(C)C(=O)[C@@H]21,7.3,9.6,0.3,6.6,11.1,-7.6,nt,nt
O=C1C(Cc2ccccc2)Nc2ncnc(N3CCN(c4ccccc4)CC3)c2N1Cc1ccc(Br)cc1 (configuration not stated),3.4,9.0,-1.2,25.9,22.1,-9.7,nt,nt
Cc1cc2nc(CCN3CCOCC3)n(S(=O)(=O)c3ccc(C(C)(C)C)cc3)c2cc1C,2.8,-50.7,-9.5,-4.0,52.1*,7.0,24.9,nt
COc1ccc(NC(=O)c2cc(-c3ccccn3)nc3c(C)cc(C)cc23)c(C)c1,-4.0,12.6,28.0,-23.4,76.6*,-6.3,46.6*,103.7*
COc1ccccc1N1CCN(C(=O)c2cc3c(=O)n4cccc(C)c4nc3s2)CC1,-7.8,10.3,5.9,16.7,13.7,-15.1,nt,nt
Nc1ncnc2c1ncn2[C@@H]1O[C@H](C(=O)N[C@H]2c3ccccc3C[C@H]2OC=O)[C@@H](O)[C@H]1O,-6.0,9.5,12.0,-13.8,nt,-15.6,nt,nt
SMILES,ABHD5 PLIN5 PPI,HIF-2a inh,Peg3 promoter,CF NFkB block,Mdm2 MdmX PPI,KKLEB tox,Mdm2 MdmX conf,Full FLuc ctr
CCN1C(=O)CSC1=Nc1ccccc1Cl,-1.2,16.0,9.1,-0.9,11.4,-4.2,nt,nt
CCC/C(C#Cc1cc(OC)cc(OC)c1)=C1/c2ccccc2C(=O)N1c1ccccc1,-15.1,10.0,-10.8,14.2,23.8,-4.8,nt,nt
O=C(NNc1c2ccccc2nc2ccccc12)C12CC3CC(CC(C3)C1)C2,-1.8,28.1,4.2,2.3,68.3*,1.5,3.6,nt
Cc1ccc(C(C)C)c(OCC(=O)NC(=S)Nc2ccccc2N2CCOCC2)c1,0.9,10.0,13.2,45.2,39.6,-7.7,nt,nt
CCOc1ccccc1N1CC(C(=O)N2CCOCC2)CC1=O (configuration not stated),10.1,-1.3,21.0,-4.9,18.9,5.5,nt,nt
CCCNC(=O)c1ccc2c(=O)c(O)c(-c3cccc(Br)c3)[nH]c2c1,4.8,20.9,35.9,6.3,53.4*,-2.7,70.1*,31.4
COc1ccc(C2CC(c3cccc(F)c3)=NN2c2ccc(S(N)(=O)=O)cc2)cc1 (configuration not stated),0.1,-15.4,4.0,8.9,80.9*,17.9,10.2,nt
CCC1CCCCN1C(=O)CSc1nnc(N)s1 (configuration not stated),1.0,6.1,13.0,-9.0,-18.2,3.1,nt,nt
COc1ccc(CNC(=O)c2c(N)n(CCCN3CCOCC3)c3nc4ccccc4nc23)cc1,10.7,-11.8,69.8*,-20.4,56.5*,-5.5,26.2,nt
COc1ccc(NC(=O)Nc2ccc3c(c2)N(C)C(=O)CS3)cc1Cl,0.5,-18.3,23.4,47.5,59.4*,-5.2,42.5*,52.9*
CN(CCc1ccccc1)C(C(=O)Nc1ccc2c(c1)OCCO2)C1CC1 (configuration not stated),-1.7,-16.1,-9.6,2.3,nt,-8.0,nt,nt
NS(=O)(=O)c1c(Sc2ccccc2C(=O)O)ccc2ccccc12,-2.2,-78.0,-158.9,-8.4,3.8,7.2,nt,nt
O=C(CBr)Nc1c2c(nn1-c1ccccc1)CSC2,7.2,3.1,-11.4,-11.5,17.7,9.5,nt,nt
CCCCN(C)CCNC(=O)c1cc2c(-c3cccc(OC)c3)nn(C)c2s1,9.8,-13.8,21.8,-6.2,18.5,-1.8,nt,nt
